Data: PubChem BioAssay (EPA / NIEHS)
Several values for one entry are separate records, joined by “and”; a condition that tells them apart may be missing. Equal entries are not always repeated. Records with an inconclusive call do not appear. The source holds several records for some structures; these can differ, active in one and inactive in another. Activity calls are given as the source filed them. Rule for the calls, unless noted: active = hit-call score of the fitted dose curve at least 0.9, where 1 is the maximum; inactive = score below 0.9.

Columns and labels:
[1] = read-out: Interleukin-8 (IL8), CXCL8 (gene 3576); experiment: BSK_3C_IL8: BioMAP Diversity Plus: 3C Assay for Interleukin-8 (IL8) Biomarker Activity (AID 2283020); conditions: primary human endothelial cells (HUVEC); actives raise or lower the signal
Procedure, shortened: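 Human vascular endothelial cells (umbilical vein) in the 3C system; IL-8 level detected by ELISA at 24 h post-dose, with DMSO as baseline.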

[2] = target: human Vitamin D Receptor (VDR), VDR (gene 7421) (UniProt P11473); experiment: ATG_VDR_TRANS: Attagene TRANS-FACTORIAL HepG2 Assay for human Vitamin D Receptor (VDR) (AID 2283022; active = hit-call score of the fitted dose curve at least 0.9, where 1 is the maximum)
Procedure, shortened: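 HepG2 cells were transiently transfected with GAL4-UAS reporter units and a chimeric VDR-Gal4 construct, then dosed for 24 hours. Reporter mRNA was quantified by RT-PCR, fluorescent labeling, HpaI digestion and capillary electrophoresis; gain of signal analysed vs DMSO.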

[3] = BSK_3C_SRB: Viability Assessment in the BioMAP Diversity Plus: 3C Assay (AID 2283023); conditions: primary human endothelial cells (HUVEC);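 note: fitted both ways against DMSO so a hit may be signal rise or drop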
Procedure, shortened: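 Human umbilical vein endothelial cells in the 3C system, treated 24 h. Total protein measured by 0.1% sulforhodamine B staining after 10% TCA fixation, read at 560 nm; bidirectional fit versus DMSO.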

[4] = read-out: Matrix Metallopeptidase 1 (MMP1), MMP1 (gene 4312); experiment: BSK_BE3C_MMP1: BioMAP Diversity Plus: BE3C Assay for Matrix Metallopeptidase 1 (MMP1) Biomarker Activity (AID 2283024); conditions: primary human bronchial epithelial cells; actives raise or lower the signal
Procedure, shortened: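 Dose cells, wait 24 h, run MMP1 ELISA; cells are human bronchial epithelial primaries. Both increases and decreases relative to DMSO counted.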

[5] = read-out: Pselectin, SELP (gene 6403); experiment: BSK_4H_Pselectin: BioMAP Diversity Plus: 4H Assay for Pselectin Biomarker Activity (AID 2283026); conditions: primary human endothelial cells (HUVEC); actives raise or lower the signal
Procedure, shortened: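 Human vascular endothelium from umbilical vein; P-selectin measured by ELISA at 24 h post-dose, with cytotoxicity checked by sulforhodamine B total-protein staining in parallel cultures (0.1% SRB after 10% TCA fixation, read at 560 nm).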

[6] = BSK_4H_SRB: Viability Assessment in the BioMAP Diversity Plus: 4H Assay (AID 2283027); conditions: primary human endothelial cells (HUVEC);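 note: cells exposed to compound for 24 h before staining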;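 for AC50: curves fitted both ways versus DMSO so AC50 may be loss or gain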
Procedure, shortened: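 Human umbilical vein endothelial cells, 24 h after chemical dosing; total protein measured by 0.1% sulforhodamine B staining after 10% TCA fixation, read at 560 nm. Bidirectional fitting against DMSO.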

[7] = BSK_BE3C_SRB: Viability Assessment in the BioMAP Diversity Plus: BE3C Assay (AID 2283028); conditions: primary human bronchial epithelial cells;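 for AC50: fitted both ways so AC50 may mark signal gain or loss versus DMSO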
Procedure, shortened: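 Human bronchial epithelial primary cells in confluent culture, 24 h after chemical dosing; total protein by 0.1% SRB staining after 10% TCA fixation, read at 560 nm. Bidirectional fitting versus DMSO baseline.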

[8] = read-out: Human Leukocyte Antigen - DR isotype (HLADR), HLA-DRA (gene 3122); experiment: BSK_BE3C_HLADR: BioMAP Diversity Plus: BE3C Assay for Human Leukocyte Antigen - DR isotype (HLADR) Biomarker Activity (AID 2283032); conditions: primary human bronchial epithelial cells; actives raise or lower the signal
Procedure, shortened: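 Signal came from an ELISA for HLA-DR in human bronchial epithelial primary cells harvested 24 h after treatment; gain- and loss-of-signal fitting used DMSO controls as reference.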

[9] = read-out: Vascular cell adhesion molecule 1 (VCAM1), VCAM1 (gene 7412); experiment: BSK_4H_VCAM1: BioMAP Diversity Plus: 4H Assay for Vascular cell adhesion molecule 1 (VCAM1) Biomarker Activity (AID 2283033); conditions: primary human endothelial cells (HUVEC); actives raise or lower the signal;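 for outcome: cell-surface VCAM-1 protein measured by ELISA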
Procedure, shortened: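 Endpoint derived from bidirectional fitting against DMSO controls of VCAM-1 ELISA signal in umbilical vein endothelial cells sampled at 24 h following treatment.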

[10] = read-out: Interferon-gamma inducible Protein 10 (IP10), CXCL10 (gene 3627); experiment: BSK_BE3C_IP10: BioMAP Diversity Plus: BE3C Assay for Interferon-gamma inducible Protein 10 (IP10) Biomarker Activity (AID 2283034); conditions: primary human bronchial epithelial cells; actives raise or lower the signal
Procedure, shortened: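 Using primary human bronchial epithelial cultures, the assay captures IP-10 by ELISA one day (24 h) after exposure. Parallel SRB staining of total protein flags overt cytotoxicity. Fits run bidirectionally relative to DMSO.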

[11] = read-out: Monokine induced gamma interferon (MIG), CXCL9 (gene 4283); experiment: BSK_BE3C_MIG: BioMAP Diversity Plus: BE3C Assay for Monokine induced gamma interferon (MIG) Biomarker Activity (AID 2283035); conditions: primary human bronchial epithelial cells; actives raise or lower the signal;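 for outcome: MIG protein measured by ELISA in BE3C cultures after 24 h of dosing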
Procedure, shortened: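 Primary human bronchial epithelial cells treated for 24 h; MIG levels measured by ELISA, fitted bidirectionally versus DMSO. Parallel SRB total-protein staining assessed cytotoxicity.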

[12] = read-out: Plasminogen activator inhibitor-1 (PAI1), SERPINE1 (gene 5054); experiment: BSK_BE3C_PAI1: BioMAP Diversity Plus: BE3C Assay for Plasminogen activator inhibitor-1 (PAI1) Biomarker Activity (AID 2283037); conditions: primary human bronchial epithelial cells; actives raise or lower the signal
Procedure, shortened: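 PAI-1 biomarker levels in treated human bronchial epithelial cells are determined by ELISA at 24 h. Both increases and decreases relative to DMSO are fitted.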

[13] = read-out: urokinase plasminogen activator (uPA), PLAU (gene 5328); experiment: BSK_BE3C_uPA: BioMAP Diversity Plus: BE3C Assay for urokinase plasminogen activator (uPA) Biomarker Activity (AID 2283038); conditions: primary human bronchial epithelial cells; actives raise or lower the signal;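 for outcome: uPA protein level quantified by ELISA in cell cultures; uPA read one day after compound addition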
Procedure, shortened: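 Primary human bronchial epithelial cells, uPA measured by ELISA 24 h after dosing. Bidirectional change relative to DMSO; cytotoxicity checked in parallel cultures by sulforhodamine B total-protein staining.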

[14] = read-out: Urokinase-type plasminogen activator receptor (uPAR), PLAUR (gene 5329); experiment: BSK_BE3C_uPAR: BioMAP Diversity Plus: BE3C Assay for Urokinase-type plasminogen activator receptor (uPAR) Biomarker Activity (AID 2283039); conditions: primary human bronchial epithelial cells; actives raise or lower the signal;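 for outcome: cells exposed to compound for one day before measurement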
Procedure, shortened: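 A uPAR ELISA serves as the readout, taken 24 h after treating primary human bronchial epithelial cells. Responses in either direction are fitted against DMSO, which defines baseline activity.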

[15] = read-out: Interleukin-6 (IL6), IL6 (gene 3569); experiment: BSK_CASM3C_IL6: BioMAP Diversity Plus: CASM3C Assay for Interleukin-6 (IL6) Biomarker Activity for (AID 2283040); conditions: primary human coronary artery smooth muscle cells; actives raise or lower the signal
[16] = BSK_3C_Vis: BioMAP Diversity Plus: 3C Assay for Morphology Visualization (AID 2283025); conditions: primary human endothelial cells (HUVEC);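 note: light microscopy image of cell morphology used as background control; fitted both ways so gain or loss versus DMSO counts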
Procedure, shortened: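 Endothelial cells from human umbilical vein were treated with test chemicals for 24 h and inspected by light microscopy for changes in cell conformation.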

[17] = read-out: Thrombomodulin, THBD (gene 7056); experiment: BSK_3C_Thrombomodulin: BioMAP Diversity Plus: 3C Assay for Thrombomodulin Biomarker Activity (AID 2283029); conditions: primary human endothelial cells (HUVEC); actives raise or lower the signal
Procedure, shortened: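 Thrombomodulin ELISA, human primary HUVEC, 24 h post-dose; data fitted in both directions relative to DMSO.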

[18] = read-out: Vascular endothelial growth factor receptor 2 (Homo sapiens) (UniProt P35968); experiment: BSK_4H_VEGFRII: BioMAP Diversity Plus: 4H Assay for Vascular endothelial growth factor receptor 2 (VEGFR2) Biomarker Activity (AID 2283031); conditions: primary human endothelial cells (HUVEC); actives raise or lower the signal;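 for AC50: cell-surface VEGFR2 protein level quantified by ELISA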
Procedure, shortened: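 Primary human umbilical vein endothelial cells (4H system), 24 h exposure; cell-surface VEGFR2 measured by ELISA. Bidirectional fitting versus DMSO; cytotoxicity checked in parallel by SRB total-protein staining.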

[19] = read-out: Urokinase-type plasminogen activator receptor (uPAR), PLAUR (gene 5329); experiment: BSK_4H_uPAR: BioMAP Diversity Plus: 4H Assay for Urokinase-type plasminogen activator receptor (uPAR) Biomarker Activity (AID 2283030); conditions: primary human endothelial cells (HUVEC); actives raise or lower the signal
Procedure, shortened: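 Human umbilical vein endothelial cells in the 4H system, 24 h after chemical dosing. Cell-surface uPAR measured by ELISA, fitted in both directions versus DMSO; cytotoxicity checked by SRB total protein in parallel cultures.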

human Vitamin D Receptor (VDR), VDR (gene 7421), sequence (P11473 whole entry, looked up, the tested form may be a part): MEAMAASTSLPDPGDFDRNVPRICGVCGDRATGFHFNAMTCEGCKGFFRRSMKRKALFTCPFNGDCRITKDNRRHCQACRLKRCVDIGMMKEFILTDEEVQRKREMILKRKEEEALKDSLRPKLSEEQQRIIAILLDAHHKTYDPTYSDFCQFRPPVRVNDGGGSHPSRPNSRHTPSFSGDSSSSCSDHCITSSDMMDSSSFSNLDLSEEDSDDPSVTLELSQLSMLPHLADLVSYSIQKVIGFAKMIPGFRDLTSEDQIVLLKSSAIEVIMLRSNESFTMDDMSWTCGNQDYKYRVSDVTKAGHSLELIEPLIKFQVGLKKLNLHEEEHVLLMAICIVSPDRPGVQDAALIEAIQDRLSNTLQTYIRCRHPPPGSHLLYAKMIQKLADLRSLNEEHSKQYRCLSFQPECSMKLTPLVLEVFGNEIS

CNS(=O)(=O)C(F)(F)C(F)(F)C(F)(F)C(F)(F)C(F)(F)C(F)(F)C(F)(F)C(F)(F)F
outcome [1]: inactive | outcome [2]: inactive | outcome [3]: inactive | outcome [4]: inactive | outcome [5]: inactive | AC50 [6]: 29.8 µM (active) | outcome [6]: inactive | outcome [7]: inactive | outcome [8]: inactive | outcome [9]: inactive | AC50 [10]: 13.3 µM (active) | outcome [10]: inactive | outcome [11]: inactive | AC50 [12]: 2.67 µM (active) and 1.97 µM (active) | outcome [13]: inactive | outcome [14]: inactive | outcome [15]: inactive

O=C1C=CC(=O)N1c1ccc(Cc2ccc(N3C(=O)C=CC3=O)cc2)cc1
AC50 [1]: 7.33 µM (active) | outcome [2]: inactive | AC50 [3]: 11.5 µM (active) | AC50 [4]: 4.99 µM (active) | AC50 [16]: 5.63 µM (active) | AC50 [5]: 7.11 µM (active) | AC50 [6]: 12.1 µM (active) | AC50 [7]: 3.04 µM (active) | AC50 [8]: 2.8 µM (active) | AC50 [9]: 9.59 µM (active) | AC50 [10]: 2.6 µM (active) | AC50 [11]: 6.3 µM (active) | AC50 [12]: 3.54 µM (active) | AC50 [13]: 2.62 µM (active) | AC50 [14]: 3.31 µM (active) | AC50 [15]: 9.64 µM (active)

OCCCC(F)(F)C(F)(F)C(F)(F)C(F)(F)C(F)(F)C(F)(F)C(F)(F)C(F)(F)F
AC50 [1]: 19.6 µM (active) and 20.6 µM (active) | outcome [2]: inactive | AC50 [3]: 10.5 µM (active) and 28.4 µM (active) | AC50 [4]: 7.11 µM (active) and 55.2 µM (active) | AC50 [5]: 32.3 µM (active) and 24.1 µM (active) | AC50 [6]: 11.1 µM (active) and 20.8 µM (active) | AC50 [7]: 51.9 µM (active) and 48.7 µM (active) | AC50 [17]: 43.7 µM (active) and 56.3 µM (active) | AC50 [18]: 53.5 µM (active) and 36.8 µM (active) | AC50 [8]: 44.6 µM (active) and 49.9 µM (active) | AC50 [9]: 31.2 µM (active) and 45.1 µM (active) | AC50 [10]: 32.3 µM (active) and 37.7 µM (active) | AC50 [12]: 37.8 µM (active) and 30.3 µM (active) | AC50 [13]: 55.2 µM (active) | AC50 [14]: 49.4 µM (active) and 54.6 µM (active) | outcome [15]: inactive

NS(=O)(=O)C(F)(F)C(F)(F)C(F)(F)C(F)(F)C(F)(F)C(F)(F)F
outcome [1]: inactive | outcome [2]: inactive | AC50 [3]: 49.4 µM (active) and 44.3 µM (active) | AC50 [4]: 30 µM (active) and 33.2 µM (active) | outcome [5]: inactive | AC50 [6]: 37.2 µM (active) and 30 µM (active) | outcome [7]: inactive | outcome [17]: inactive | outcome [8]: inactive | AC50 [10]: 30 µM (active) and 24.4 µM (active) | AC50 [12]: 7.32 µM (active) | outcome [12]: inactive | outcome [13]: inactive | AC50 [14]: 41.8 µM (active) | outcome [14]: inactive | outcome [15]: inactive

O=C(O)C(F)(F)C(F)(F)C(F)(F)C(=O)O
outcome [1]: inactive | outcome [2]: inactive | outcome [3]: inactive | outcome [4]: inactive | outcome [5]: inactive | outcome [6]: inactive | outcome [7]: inactive | outcome [19]: inactive | outcome [18]: inactive | outcome [8]: inactive | outcome [9]: inactive | outcome [10]: inactive | outcome [12]: inactive | outcome [13]: inactive | outcome [14]: inactive | outcome [15]: inactive

Cc1cc(C)c(O)c(C(C)(C)C)c1
AC50 [1]: 20 µM (active) | AC50 [3]: 30.1 µM (active) | AC50 [4]: 29 µM (active) | AC50 [16]: 14.9 µM (active) | AC50 [5]: 20 µM (active) | AC50 [6]: 29.5 µM (active) | AC50 [7]: 32 µM (active) | AC50 [17]: 33.9 µM (active) | outcome [18]: inactive | AC50 [8]: 29.5 µM (active) | AC50 [10]: 31 µM (active) | AC50 [12]: 27.9 µM (active) | AC50 [13]: 28.7 µM (active) | AC50 [14]: 28.2 µM (active) | AC50 [15]: 29.6 µM (active)

O=C(O)CCC(F)(F)C(F)(F)C(F)(F)F
outcome [1]: inactive | outcome [2]: inactive | outcome [3]: inactive | outcome [4]: inactive | outcome [5]: inactive | outcome [6]: inactive | outcome [7]: inactive | outcome [17]: inactive | outcome [19]: inactive | outcome [8]: inactive | outcome [10]: inactive | outcome [12]: inactive | outcome [13]: inactive | outcome [14]: inactive | outcome [15]: inactive
